Activity calls are given as the source filed them. Rule for the calls: active = hit-call score of the fitted dose curve at least 0.9, where 1 is the maximum; inactive = score below 0.9.
test system: TTR (gene 7276); assay: CCTE_GLTED_hTTR_0.125uM: CCTE's human Transthyretin (hTTR) Inhibition Assay, with 0.125uM TTR, Great Lakes Toxicology and Ecology Division (GLTED) Lab (AID 2284431)
Experimental: CCTE_GLTED_hTTR is a cell-free, single-readout assay designed to test the chemicals' ability to displace T4 from the human transthyretin (TTR) protein. TTR (at 0.125uM or 0.5uM) is incubated in presence of test chemical for 2 hours during which disrupting chemicals displace ANSA from the TTR protein. Results read fluorescence at 380 excitation and 475 emission.CCTE_GLTED_hTTR_0.125uM is the assay component measured from the CCTE_GLTED_hTTR assay. It is designed to make measurements of fluorescent polarization, using a form of binding reporter, as detected with Fluorescence signals by Fluorescence technology.Data from the assay component CCTE_GLTED_hTTR_0.125uM was analyzed at the assay endpoint CCTE_GLTED_hTTR_0.125uM in the positive analysis fitting direction relative to DMSO as the negative control and baseline of activity. Using a type of binding reporter, loss-of-signal activity can be used to understand a chemical's ability to displace T4 from transthyretin. To generalize the intended target to other relatable targets, this assay endpoint is annotated to the 'transporter' intended target family, where the subfamily is 'hormone carrier protein'.
Human transthyretin (TTR) assay, developed at Great Lakes Toxicology and Ecology Division (GLTED) within the EPA's Center for Computational Toxicology and Exposure (CCTE), is designed to test the chemicals' ability to displace T4 from the TTR protein. TTR (0.125uM) is incubated in presence of test chemical for 2 hours during which disrupting chemicals displace ANSA from the TTR protein. Results read fluorescence at 380 excitation and 475 emission.

Structure (SMILES)	AC50
O=C(O)c1cccc(Oc2ccccc2)c1	0.542 µM (active)
O=C(NS(=O)(=O)/C=C/c1ccccc1)c1ccc(F)cc1Cl	13 µM (active)
CC(C)=CCCC(C)CCO (stereo unspecified)	45.8 µM (active)
COC(=O)c1c(Cl)c(Cl)c(C(=O)OC)c(Cl)c1Cl	0.0546 µM (active)
O=C(O)c1cc(N=Nc2ccc(S(=O)(=O)Nc3ccccn3)cc2)ccc1O	0.422 µM (active)
C=CCCCCCCCCC(=O)O	7.39 µM (active)
Oc1ccc2c(c1)-c1ccccc1C2	7.96 µM (active)
Cn1cnc([N+](=O)[O-])c1Sc1ncnc2nc[nH]c12	25.1 µM (active)
COc1ccc(/C=C/S(=O)(=O)NC(=O)c2ccc(C)cc2Cl)cc1	12.1 µM (active)
O=C(OC[C@H]1O[C@@H](OC(=O)c2cc(O)c(O)c(OC(=O)c3cc(O)c(O)c(O)c3)c2)[C@H](OC(=O)c2cc(O)c(O)c(OC(=O)c3cc(O)c(O)c(O)c3)c2)[C@@H](OC(=O)c2cc(O)c(O)c(OC(=O)c3cc(O)c(O)c(O)c3)c2)[C@@H]1OC(=O)c1cc(O)c(O)c(OC(=O)c2cc(O)c(O)c(O)c2)c1)c1cc(O)c(O)c(OC(=O)c2cc(O)c(O)c(O)c2)c1	0.252 µM (active)
Nc1ccc(Nc2ccccc2)cc1	31.5 µM (active)

From PubChem BioAssay (EPA / NIEHS)
